# PTHR1 ag: activates the human parathyroid hormone receptor PTHR1 | Potency, µM (doses to about 115 µM), usual class: activators | Q03431 | 410,000 compounds, 0.075% hits | HEK293 GP2 PTHR1 cells, GloSensor cAMP luminescence, 1 h; note: nearly all actives have a fitted effect of over 55% in size
# Target sequence (Q03431 whole entry, looked up): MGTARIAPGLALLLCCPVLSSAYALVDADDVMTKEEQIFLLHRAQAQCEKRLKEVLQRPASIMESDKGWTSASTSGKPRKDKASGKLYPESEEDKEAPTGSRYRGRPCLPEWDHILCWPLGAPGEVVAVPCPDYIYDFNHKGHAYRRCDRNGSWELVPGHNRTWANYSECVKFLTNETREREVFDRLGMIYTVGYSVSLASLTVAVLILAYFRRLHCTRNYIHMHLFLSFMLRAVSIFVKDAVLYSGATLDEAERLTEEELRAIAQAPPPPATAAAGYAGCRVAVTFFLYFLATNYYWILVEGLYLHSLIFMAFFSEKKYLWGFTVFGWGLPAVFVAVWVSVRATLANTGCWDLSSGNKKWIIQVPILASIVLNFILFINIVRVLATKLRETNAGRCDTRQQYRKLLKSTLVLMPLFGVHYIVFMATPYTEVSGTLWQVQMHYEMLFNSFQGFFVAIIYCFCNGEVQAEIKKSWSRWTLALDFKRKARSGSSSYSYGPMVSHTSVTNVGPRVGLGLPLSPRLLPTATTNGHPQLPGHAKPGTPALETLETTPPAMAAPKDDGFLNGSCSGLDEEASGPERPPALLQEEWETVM
#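 HEK-293-derived GP2 cells expressing PTHR1 and a GloSensor cAMP reporter, 3,000/well, plated overnight, given luciferin plus IBMX (each 0.5 mM as added) for 1 h at 37 °C, then compound for 1 h at 37 °C. Luminescence was read after 15 min at room temperature.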
# RGS4 inh: human RGS4 inhibition; P49798; 390,000 compounds, 0.039% hits; Potency, µM (titrated, usually from 114 µM), most hits filed as inhibitors; Transcreener GDP fluorescence polarization, RGS4-accelerated GTP hydrolysis; AID 504845; note: nearly all actives have a fitted effect of over 75% in size
#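 MLSMR compounds (23 nl, pin-transferred) preincubated 10 min at room temperature with a 500nM (2x) first reagent, then RGS4 at 900nM (2x) plus Transcreener GDP mix added; fluorescence polarization (620/688 nm) read before and after 90 min at 30 °C.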
# BRCA1 expr act: BRCA1 expression activation; Potency, µM (highest dose often 46.1 µM), hits mostly activators; MCF7-BRCA1-FFLuc reporter, luminescence, 48 h; response scale: scaled: vehicle 0%, 10 µM genistein 100%; AID 624202; 380,000 compounds, 1.1% hits; note: nearly all actives have a fitted effect of over 80% in size
#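 MCF7-BRCA1-FFLuc cells, 2000/well in phenol-red-free MEM, attached 2 h then treated 48 h at 37 C. Luciferase luminescence read 15 min after reagent; normalized to genistein maximum activation (10microM) and DMSO, concentration-response fitted.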
# LDHA block: blocks human lactate dehydrogenase A | 480,000 compounds, 0.15% hits | P00338 | purified LDHA, NADH/diaphorase-resazurin fluorescence; hits give low values | activity change, % (values are at about 110 or 230 µM); in the data active = activity change below about -30%; inconclusive = mostly about -25% to -30%
#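 Resorufin fluorescence (ex540/em590), read at 0 and 20 min after diaphorase/resazurin addition, reports the NADH left after a 5 min room-temperature reaction of 2 nM human LDH5 with 0.06 mM NADH and 0.2 mM pyruvate.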
# p53 reactivation: re-activators of mutant p53; H1299 p53-A138V BP100-luciferase reporter, luminescence, 24 h; Potency, µM (titrated, usually from 92.2 µM), actives largely listed as activators; 320,000 compounds, 0.063% hits; AID 504706; note: nearly all actives have a fitted effect of over 45% in size
#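 p53-null H1299 cells stably carrying temperature-sensitive p53-A138V and a BP100-luciferase reporter were pinned with compounds (4-point, 1:5 series) and held 24 hrs at 37 deg C. Luminescence was read 10 min after detection reagent.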
# A number is an active result; 0 = inactive; ? = inconclusive; - = not tested or not shown; ! = not active in a repeat; [ ] = dose if it differs, or a comment. Most compounds without a hit are left out; they make up all but 1.1% or so of the library. Unless noted, calls come from the whole dose curve; as a rule, active = well fitted curve in the direction sought with a large enough effect; inconclusive = small, poorly fitted or top-dose-only effect, or another doubt; inactive = no such curve, though single readings can be large; an effect the other way counts as inactive or inconclusive.
SMILES,PTHR1 ag,RGS4 inh,BRCA1 expr act,LDHA block,p53 reactivation
COc1ccc(-c2c(C)nn(-c3ccccc3)c2N)cc1,0,0,11µM,0,0
Cc1nnc(NC(=O)CSc2cn(CCNC(=O)c3ccccc3)c3ccccc23)s1,0,0,0,0,0
COc1ccc(N=C(N)SCc2ccccn2)cc1,0,0,0,0,35µM
Cc1ccc(-c2nc(CSCC(=O)NCc3cccs3)c(C)o2)cc1,-,-,-,0,-
O=C1c2ccccc2NC(c2ccccc2O)N1c1ccc(F)cc1 (configuration not stated),0,0,4µM,0,0
CN1N=C2c3ccccc3CCC2C1c1ccc(F)cc1 (configuration not stated),0,0,0,0,0
Cc1cccc(-c2nc(Nc3ccc(C(=O)O)cc3)c3ccccc3n2)c1,-,-,-,-39,-
CC1=C/C(=N/NC(=S)Nc2ccc(Cl)cc2)CC(C)(C)C1,-,-,-,0,-
C/C=C/C=C(\NC(=O)c1cccc(C)c1)C(=O)O,-,-,-,0,-
Cc1cccc(-n2c(C)cc(/C=N\NC(=O)c3ccco3)c2C)c1,0,0,8.9µM,0,0
CNc1nc(-c2ccccn2)nnc1-c1ccccc1,0,0,0,0,?
COc1cc(OC)c2c(=O)cc(-c3cccnc3)oc2c1,0,0,0,0,0
CC1CCC(NC(=O)c2ccc3c(c2)OCO3)CC1 (configuration not stated),0,0,0,0,0
O=C(Nc1ccc(Cl)cn1)c1cc2c(s1)-c1ccccc1OC2,0,0,5.62µM,0,0
Cc1oc(-c2ccc(Cl)cc2)cc1C(=O)N1CCC1(C)C(=O)O (configuration not stated),0,-,8.9µM,0,-
Cc1cc(-c2ccc(S(=O)(=O)N3CCN(c4cc(Cl)ccc4C)CC3)s2)on1,-,-,-,0,-
CCOC(=O)N1CCC(N2CCN(S(=O)(=O)c3ccc(C)cc3)CC2)CC1,0,0,0,0,0
Cc1cc(C)c2[nH]c(C)c(CN3CCC(C)CC3)c(=O)c2c1,-,-,-,0,-
COc1cccc(C(=O)Nc2ccc(N3CCN(C(=O)c4ccccc4C)CC3)cc2)c1,-,-,-,0,-
Nc1nc(SCc2ccc(Cl)cc2)ns1,0,0,0,0,?
CCCCn1c2ccc(F)cc2c2n[nH]c(=S)nc21,-,-,-,0,-
CCCCC/C=C\C/C=C\CCCCCCCC(=O)O[C@@H](CO)COC(=O)CCCCCCCCCCCCCCCCC,-,2.7µM,-,-,-
Nc1nc(-c2ccc(Br)cc2)cs1,0,0,16µM,0,?
O=C(CCc1ccccc1)Nc1ccc(N2CCCCC2)cc1,0,0,11µM,0,?
COCC(=O)N1CCN(c2oc(-c3ccc(C)cc3)nc2S(=O)(=O)c2ccc(F)cc2)CC1,-,-,-,-36,-
SMILES,PTHR1 ag,RGS4 inh,BRCA1 expr act,LDHA block,p53 reactivation
CNS(=O)(=O)c1cccc(C(=O)NCC2(c3ccccc3)CCC2)c1,-,-,-,0,-
O=C(Nc1ccc2c(c1)CCC2)c1cccc(OC(F)F)c1,0,0,2.8µM,0,-
c1ccc(OCCOc2ncnc3ccccc23)cc1,0,0,10µM,0,0
CC(C)c1cccc(C(C)C)c1NC(=O)C1CC=CCC1 (configuration not stated),-,-,-,-32,-
Cc1cc(NC(=O)CC2CCCC2)ccc1Br,0,0,8.9µM,0,?
CCOc1cc(CN2CCCCCC2c2ccccc2Cl)ccc1OCC(N)=O (configuration not stated),-,-,-,0,-
CCc1nnc(NC(=O)c2ccc(COc3ccc(C)cc3)o2)s1,0,0,5µM,0,0
O=C(O)Cc1ccc(N2C(=O)C(=O)/C(=C(/O)c3ccccc3Cl)C2c2ccccc2F)cc1 (configuration not stated),-,-,-,0,-
CSCCC(NC(=O)c1ccco1)C(=O)NCC1CCCCC1 (configuration not stated),0,0,0,0,0
COc1ccc(N=Nc2c(N)nn(C)c2N)cc1,0,0,2.5µM,0,-
COc1ccc(C(=O)N2CCn3c2nc2ccccc23)cc1,0,0,13µM,0,0
CC1CCC(NC(=O)C(=O)Nc2ccc3c(c2)OCO3)CC1 (configuration not stated),0,0,2.8µM,0,?
Fc1ccc(Nc2ccc(-c3ccc(F)cc3)nn2)cc1,0,0,5.6µM,0,0
CC(C)c1ccc(NC(=O)COc2ccccn2)cc1,0,0,4µM,0,0
Cc1ccc(/C=C/C(=O)c2ccc(O)c(CCCl)c2)c(C)c1,-,-,-,0,-
Cc1ccc(NC(=O)CSc2nc(-c3ccc(C(C)(C)C)cc3)nc3cc(=O)[nH]n23)cc1C,0,0,-,-41,-
CN(C)c1ccc(C#Cc2ccc3cc(CCCO)oc(=O)c3c2)cc1,0,0,3.2µM,0,0
N#Cc1nc(-c2ccccc2Cl)oc1N1CCOCC1,0,0,0,-32!,0
O=C(c1cccs1)N1CCC(c2ccccc2)C1 (configuration not stated),0,0,3.5µM,0,?
Cc1occc1C(=O)Nc1ccc2c(c1)OCO2,0,0,3.2µM,0,?
CCOc1ccc(/C=C(/C#N)C(=O)c2ccccc2)cc1OC,-,-,-,0,-
Fc1ccccc1CSCc1nc2ccccc2[nH]1,0,0,5.6µM,0,0
Cc1occc1C(=O)N/N=C/c1ccc2c(c1)OCO2,0,0,0,0,0
Cc1ccc(CNCC(=O)O)cc1,-,-,-,0,-
O=C(O)/C=C/c1cc(Cl)ccc1OCc1ccc(Cl)cc1,-,-,-,0,-
SMILES,PTHR1 ag,RGS4 inh,BRCA1 expr act,LDHA block,p53 reactivation
Fc1ccc2nc(N3CCCC3)sc2c1,0,0,?,0,0
Fc1cccc(NC(=S)NCCCCc2ccccc2)c1,-,-,-,0,-
Cc1ccc(NC(=O)NC2CCCCCCC2)cc1,0,0,?,0,0
O=c1ccc2ccc(OS(=O)(=O)c3ccc4c(c3)CCCC4)cc2o1,-,-,-,0,-
N/C(=N\OC(=O)c1ccc2c(c1)OCO2)c1cccnc1,0,0,10µM,0,0
CCn1nnc(NCc2ccc(Cl)cc2Cl)n1,-,-,-,0,-
CCOc1ccc2oc(C(=O)NCC3CCCO3)c(C)c2c1 (configuration not stated),0,0,8.9µM,0,?
CN(C(=O)c1ccc(I)cc1)C1CCCCC1,-,-,-,0,-
CCc1ccc(CNCc2ccco2)cc1,-,-,-,0,-
CC(C)(C)/C(O)=C/c1nc2ccccc2oc1=O,0,0,0,0,0
Cc1cc(OCc2nc(-c3cccs3)no2)cc(C)c1Cl,0,0,0,0,?
Cc1cccc(OCCCn2c(=O)sc3ccccc32)c1,0,0,?,0,?
O=C(Cc1ccc2ccccc2c1)NCCc1ccccn1,-,-,-,0,-
Cc1ccc(-c2noc(-c3cc4ccccc4oc3=O)n2)cc1,0,0,0,?,0
O=C(c1cccnc1)N1CCN(Cc2ccccc2Br)CC1,0,0,0,-31,0
Cc1ccc(SCc2cn3ccccc3n2)cc1,0,0,?,0,0
CCOc1cc(C(=O)Nc2ccc(N3CCCC3)c(Cl)c2)cc(OCC)c1OCC,-,-,-,0,-
COc1ccc2nc(C(=O)NC(C3CC3)C3CC3)ccc2c1,-,-,-,0,-

# High-throughput results (PubChem BioAssay)
